# Assay results published in article PMC5540273 (PLoS ONE, 2017).
# Legend:
# Details in all cases: concentration: 1 μM, replicates: in singlicate; n = 1
# [1] = tested on: EPHB4
# [2] = tested on: EPHB6
# [3] = tested on: ERBB2
# [4] = tested on: ERBB3
# [5] = tested on: ERBB4
# [6] = tested on: T1, ERK1
# T1 construct: gene MAPK3
# [7] = tested on: T2, ERK2
# T2 construct: gene MAPK1
# [8] = tested on: T3, ERK3
# T3 construct: gene MAPK6
# [9] = tested on: T4, ERK4
# T4 construct: gene MAPK4
# [10] = tested on: T5, ERK5
# T5 construct: gene MAPK7
# [11] = tested on: T6, ERK8
# T6 construct: gene MAPK15
# [12] = tested on: ERN1
# [13] = tested on: T7, FAK
# T7 construct: gene PTK2
# [14] = tested on: FER
# [15] = tested on: FES
# [16] = tested on: FGFR1
# [17] = tested on: FGFR2
# [18] = tested on: FGFR3
# [19] = tested on: FGFR4
# [20] = tested on: FGR
# 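Also: KINOMEscan kinase panel screen.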
Compound,%Inh [1] [%],%Inh [2] [%],%Inh [3] [%],%Inh [4] [%],%Inh [5] [%],%Inh [6] [%],%Inh [7] [%],%Inh [8] [%],%Inh [9] [%],%Inh [10] [%],%Inh [11] [%],%Inh [12] [%],%Inh [13] [%],%Inh [14] [%],%Inh [15] [%],%Inh [16] [%],%Inh [17] [%],%Inh [18] [%],%Inh [19] [%],%Inh [20] [%]
O=C1NC(=O)C(c2ccc(Cl)cc2)=C1Nc1ccc(O)cc1 [SB-340867],0,0,0,0,26,0,0,0,0,0,29,0,0,4,0,0,0,0,0,12
COc1cccc(NC(=O)Nc2ccc(C)c(-c3ccc(C(=O)Nc4ccncc4)cc3)c2)c1 [GSK1398474],8,26,0,0,25,7,0,7,1,0,1,1,13,42,12,9,0,28,3,32
c1ccc(-c2ccnc3[nH]ccc23)cc1 [SB-693578],1,29,33,14,0,0,3,0,1,0,0,11,0,0,0,0,0,7,13,2
Fc1ccc(-c2nc3n(c2-c2ccncc2)CCS3)cc1 [GI98581],2,7,0,3,8,10,25,5,0,0,0,28,0,13,0,0,0,20,0,21
Cc1ccc(-c2nc(Nc3ccncc3)c3ccccc3n2)s1 [GSK189015],22,2,0,0,31,17,100,0,0,0,52,22,27,6,19,15,30,28,5,22
NS(=O)(=O)c1cccc(N/C=C2\C(=O)Nc3ccc(S(=O)(=O)Cc4c(Cl)cccc4Cl)cc32)c1 [GSK398099],15,44,0,0,37,0,0,24,48,0,0,7,0,7,1,0,0,7,9,31
Cc1ccccc1-c1cc(-c2c[nH]nc2-c2ccccn2)ccn1 [GW680061],10,4,22,0,25,1,0,0,25,0,0,0,0,2,0,0,0,0,0,15
COc1ccc(CSc2nnc(-c3ccc4c(c3)CCO4)o2)cc1,13,0,18,0,0,0,0,0,0,6,0,0,0,0,12,0,0,0,0,14
Cn1cnc2c(N)ncnc21 [SKF-97623],52,0,35,0,39,77,0,0,0,0,12,0,0,0,0,0,0,0,0,51
COc1ccc(Nc2nccc(NCCNC(=O)Nc3cc(C)ccc3C)n2)cc1 [GSK1379899],8,0,1,0,0,1,0,0,0,0,43,0,0,17,4,11,15,0,0,14
O=C1NC(=O)C(c2ccc(Cl)cc2)=C1Nc1cccc(Cl)c1 [SB-317651],0,8,14,0,0,0,8,0,0,0,10,3,0,0,0,0,0,4,0,0
CNc1cc(-c2ccc3c(N)n[nH]c3c2)nc(N)n1 [GSK2224810],19,0,32,0,0,0,0,3,7,0,0,0,0,19,9,0,0,28,7,24
COc1cccc(CNC(=O)NC2CCN(c3ccnc(Nc4ccc(F)cc4)n3)C2)c1 (stereo not drawn) [GSK1379723],2,15,2,0,22,0,0,10,0,0,60,4,0,6,0,0,3,15,10,8
COc1ccc(Nc2nccc(N3CCC(NC(=O)c4cc5ccccc5s4)C3)n2)cc1 (stereo not drawn) [GSK1379738],0,17,1,8,0,0,0,0,15,0,0,0,0,0,0,0,0,2,4,15
Cc1ccc(NC(=O)Nc2ccc(Cl)c(C(F)(F)F)c2)cc1-c1ccc(C(=O)Nc2ccncc2)cc1 [GSK1398470],12,18,0,0,6,15,12,10,10,0,0,25,0,22,15,0,12,23,11,19
Cl.Cl.Cl.N#Cc1ccc(CCNc2nccc(-c3cccc(CN4CCNCC4)c3)n2)cc1 [GSK2137462],16,1,0,0,0,0,0,31,4,0,28,25,56,4,6,0,10,17,22,23
O=C(Nc1n[nH]c2nc(-c3ccco3)c(Br)cc12)C1CCN(Cc2ccccc2)C1.O=C(O)[C@H](O)[C@@H](O)C(=O)O (stereo not drawn) [SB-742034],0,34,0,0,13,8,1,0,0,0,2,19,4,0,0,23,0,0,10,6
CS(=O)(=O)Cc1ccc(Nc2nccc(-c3c(-c4cccc(NC(=O)C5CCCCC5)c4)nn4ncccc34)n2)cc1 [GSK350559],0,42,25,22,74,2,0,0,3,0,0,33,0,8,0,0,41,16,6,27
Nc1ncnc2occ(-c3ccc4c(c3)CCN4C(=O)Cc3cc(F)ccc3F)c12 [GSK2645446],6,87,30,11,0,0,0,21,0,0,0,0,0,8,0,0,0,17,1,16
COC(=O)c1cccc(NC(=O)NC2CCN(c3ccnc(Nc4ccc(F)cc4)n3)C2)c1 (stereo not drawn) [GSK1379725],0,0,16,0,0,0,0,0,0,0,0,0,0,0,0,0,4,4,9,12
Cc1cnc(N)c(/C=C/c2cncc(C(=O)NCCc3ccc(Cl)cc3Cl)c2)c1.Cl [GSK190937],9,0,7,0,0,7,0,0,6,0,0,0,0,4,0,0,9,13,6,17
